The panel holds about 83,000 compounds, 20% with a hit somewhere; the sample as a whole holds those more often.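 For each line, cells grew in 96-well plates with the test compound present at a single concentration for 48 hours.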 Values without a mark were called inactive. Calls of active or inactive are those of the source. How the source made its calls: active means growth percent below 10; inactive means the rest.
Legend:
Assay in all cases: NCI-60 one-dose screen, 48 h (100 = growth as untreated, 0 = no growth, -100 = all killed)
Conditions in all cases: 10 µM unless noted
HCT-15 colon = test system: HCT-15 colon
HT29 colon = test system: HT29 colon
SNB-19 CNS = test system: SNB-19 CNS
U251 CNS = test system: U251 CNS
PC-3 prostate = test system: PC-3 prostate
SK-MEL-5 melanoma = test system: SK-MEL-5 melanoma
UACC-62 melanoma = test system: UACC-62 melanoma
LOX IMVI melanoma = test system: LOX IMVI melanoma
SK-MEL-28 melanoma = test system: SK-MEL-28 melanoma
SNB-75 CNS = test system: SNB-75 CNS

Row | SMILES | growth (HCT-15 colon) | growth (HT29 colon) [%] | growth (SNB-19 CNS) [%] | growth (U251 CNS) | growth (PC-3 prostate) | growth (SK-MEL-5 melanoma) | growth (UACC-62 melanoma) | growth (LOX IMVI melanoma) | growth (SK-MEL-28 melanoma) | growth (SNB-75 CNS)
1 | O=C(Nc1cccc(C(F)(F)F)c1)Nc1ccc(OCc2nnc(-c3ccccc3)o2)c(F)c1 | 26.7% | 43.2 | 46.6 | 29.5% | 5.14% (active) | 56.2% | 41.4% | 46.8% | 62.5% | –
2 | O=c1[nH]c(CN2CCN(c3ccccc3F)CC2)nc2sc3c(c12)CCC3 | 112% | 106 | 106 | 104% | 102% | 107% | – | 99.2% | 117% | –
3 | CSc1ccccc1C#C/C=C\C#Cc1ccccc1N1CCCCC1=O | 112% | 94.9 | 111 | – | 77.7% | 101% | 78.5% | 91.8% | 153% | –
4 | O=C(CNc1ccc(Cl)cc1)Nc1ccc(-c2nc3ccccc3s2)cc1 | -13.9% (active) | 47.9 | 63.6 | 26.3% | 85.3% | 25% | 30.1% | -41% (active) | – | –
5 | CCCS(=O)(=O)c1nc(NC2CC2)cc(-c2ccc3c(ccn3C3CC(C)(C)NC(C)(C)C3)c2)n1 | -71.4% (active) | – | 38.9 | -65.5% (active) | 17.4% | 16.2% | -83.1% (active) | -91.5% (active) | -59.2% (active) | -16.2% (active)
6 | COc1ccc(/C=C2\Oc3cc(OCCN4CCCC4)ccc3C2=O)c(OC)c1 | 80.2% | – | 92.2 | 76.5% | 84.9% | 90.2% | 101% | 81.2% | 96.9% | 93.2%
7 | COc1cccc(/C=C/C(=O)c2sc(Nc3ccc(O)cc3)nc2C)c1 | 83.7% | – | 95.1 | 89.6% | 85.9% | 95.4% | 94.4% | 87.5% | 102% | 84.1%
8 | COc1ccc(C(=O)c2cc(OC)c(OC)c(OC)c2)cc1/C=C/C(=O)c1ccc(OC)c(OC)c1 | 12.8% | – | 33.2 | 25.5% | 33.9% | 21.5% | 24.8% | 10.9% | 21.8% | 22.9%
9 | COc1cc(C(=O)N2CCN(C(=O)c3ccco3)CC2)c(N)cc1OCc1ccccc1 | 101% | – | 103 | 99.1% | 98.5% | 94.9% | 93.8% | 92.4% | 114% | 96.8%
10 | O=C(CC(O)c1ccncc1)c1ccccc1 (configuration not stated) | 36.4% | – | 68.2 | 73.4% | -17.2% (active) | 88.3% | 89.3% | -38% (active) | 105% | -5.32% (active)
11 | O=c1[nH]c2ccccc2cc1-c1nnc(Cc2ccccc2)o1 | 49% | – | 86 | 72.4% | 65.5% | 56.8% | 47.9% | 35% | 101% | 69.3%
12 | CC1=NN2C(=NC3=C(CCC/C3=C\c3ccc(Cl)cc3)C2c2ccc(Cl)cc2)S1 (configuration not stated) | 89.3% | – | 84.3 | 85.9% | 95.3% | 96.6% | 83% | 60.6% | 99.3% | 100%
13 | COc1ccc(/C=C/c2nc(N3CCOCC3)c3cc(F)c(F)cc3n2)cc1OC | 36.3% | – | 45.3 | 41.5% | 8.26% (active) | -18.1% (active) | 41.1% | 36.4% | 52.4% | 54.8%
14 | Cc1ccc(S(=O)(=O)OC2COCOC2C(OS(=O)(=O)c2ccc(C)cc2)C2OCOCC2OS(=O)(=O)c2ccc(C)cc2)cc1 (configuration not stated) | 107% | – | 108 | 102% | 97.6% | 99.9% | 98.3% | 103% | – | 115%

From PubChem BioAssay (NCI)
